From PubChem BioAssay AID488969 (Vanderbilt High Throughput Screening Facility, 2010)
The full ranking holds about 110,000 compounds; the median of “z-score” is about -0.1, and the highest 2% start at about 2. What follows is part of a selection rich in the highest values, with near analogues and random picks from the rest. Active and inactive are the calls of the source.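 How the source made its calls: active means z-score in the third read window above 3 or below -3; inactive means the rest.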

What follows are compounds tested against Metabotropic glutamate receptor 8 (Rattus norvegicus) (UniProt P70579) (assay: rat mGluR8 modulators via GIRK flux, primary screen, cell-based, thallium flux, HTS (AID 488969)). Details: HEK293 rat mGluR8, GIRK (G protein-gated inwardly rectifying potassium channel) thallium flux, FluoZin2; at 10 µM; stronger effect = higher value; submaximal glutamate (EC20) added with thallium.
Sequence of Metabotropic glutamate receptor 8 (Rattus norvegicus) (P70579 whole entry, looked up): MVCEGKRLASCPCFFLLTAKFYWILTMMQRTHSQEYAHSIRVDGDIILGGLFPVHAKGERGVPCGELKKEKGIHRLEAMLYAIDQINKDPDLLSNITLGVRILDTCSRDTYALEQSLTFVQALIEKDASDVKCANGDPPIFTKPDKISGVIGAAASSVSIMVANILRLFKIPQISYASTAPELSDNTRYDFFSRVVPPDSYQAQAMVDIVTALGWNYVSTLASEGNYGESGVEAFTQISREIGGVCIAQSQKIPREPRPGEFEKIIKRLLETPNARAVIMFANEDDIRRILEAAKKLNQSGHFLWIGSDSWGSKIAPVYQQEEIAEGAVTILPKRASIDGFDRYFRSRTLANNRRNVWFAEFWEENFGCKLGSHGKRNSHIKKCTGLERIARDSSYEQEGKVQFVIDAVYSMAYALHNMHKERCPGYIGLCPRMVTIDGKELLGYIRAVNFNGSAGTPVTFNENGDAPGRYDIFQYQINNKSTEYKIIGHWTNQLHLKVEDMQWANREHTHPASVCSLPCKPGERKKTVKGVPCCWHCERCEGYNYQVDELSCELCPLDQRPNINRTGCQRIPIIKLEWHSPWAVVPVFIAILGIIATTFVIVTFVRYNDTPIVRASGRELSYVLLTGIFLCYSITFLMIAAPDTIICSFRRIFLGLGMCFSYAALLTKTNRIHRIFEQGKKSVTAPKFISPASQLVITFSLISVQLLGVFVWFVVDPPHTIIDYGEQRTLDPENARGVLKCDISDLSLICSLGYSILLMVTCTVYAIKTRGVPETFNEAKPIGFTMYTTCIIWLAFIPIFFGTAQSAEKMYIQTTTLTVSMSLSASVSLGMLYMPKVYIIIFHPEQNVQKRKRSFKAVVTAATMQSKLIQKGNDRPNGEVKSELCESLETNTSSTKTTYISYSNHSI

Row | SMILES | z-score
1 | CCC(C)NS(=O)(=O)c1ccc(NC(=O)c2ccc([N+](=O)[O-])cc2Cl)cc1 (stereo not drawn) | 0.0866
2 | CCOC(=O)c1cc2c(=O)n3cccc(C)c3nc2n(CC2CCCO2)c1=NC(C)=O (stereo not drawn) | -0.0779
3 | CCOP(=O)(OCC)C(Nc1ccccn1)c1ccc(F)cc1 (stereo not drawn) | -0.18
4 | Cc1ccsc1/C=N/Nc1nc(Cl)c(Cl)cc1Cl | 0.292
5 | Cc1cccc(C(C)(C)C)c1OCCCCN1CCCC1 | 2.48
6 | COc1ccc(S(=O)(=O)N2CCN(C3Cc4ccccc4C3)CC2)cc1 | -0.439
7 | Cc1cc(-c2n[nH]c(=S)n2CC(C)C)cs1 | -0.405
8 | O=C(NCCO)c1nc2ccccc2s1 | 1.28
9 | CCCCN(CCCNC(=O)C1CCN(S(=O)(=O)N2CCOCC2)CC1)Cc1ccccc1 | 2.95
10 | CCCN1C2=NS(=O)(=O)CCN2c2ccccc21 | 0.249
11 | CC(C)(C)c1[nH]nc2c1C(c1ccccc1OC(=O)N1CCOCC1)C(C#N)=C(N)O2 (stereo not drawn) | -2.43
12 | CCC(=O)Nc1nnc(SCCOC)s1 | 0.214
13 | Cc1c(NC(=O)CCC2CCCCC2)c(=O)n(-c2ccccc2)n1C | 2.9
14 | Cn1cccc1Cc1nnc(SCC(=O)N2CCCCCC2)n1-c1ccc(F)cc1 | 2.24
15 | CC1CCc2c(C(=O)Nc3nccs3)csc2C1 (stereo not drawn) | -0.208
16 | CCN1CCCC1CNC(=O)C(=O)Nc1ccccc1OC (stereo not drawn) | 0.00956
17 | CC(C)Cn1c(N)c(C(=O)CSc2ccccc2)c(=O)n(C)c1=O | -0.216
18 | CC(C)Oc1ccc(C(=O)NC2(C(F)(F)F)N=C3SCCN3C2=O)cc1 (stereo not drawn) | 0.873
19 | COc1nnc(-c2ccc(N3CCCCC3)c(NC(=O)C3CCCCC3)c2)c2ccccc12 | -0.3
20 | O=C(NNc1nc2ccccc2nc1C(F)(F)F)c1ccccc1 | 2.44
21 | CCc1ccc(N2CC(C(=O)Nc3ccc(C)c(S(=O)(=O)N4CCOCC4)c3)CC2=O)cc1 (stereo not drawn) | 0.319
22 | Cc1cccc2cc(C(c3nnnn3C(C)(C)C)N3CCN(C(=O)c4ccco4)CC3)c(=O)[nH]c12 (stereo not drawn) | 0.516
23 | COc1ccc(C(=O)C2CCN(S(=O)(=O)c3ccc4c(c3)OCCO4)CC2)cc1 | 0.21

Row | SMILES | z-score
24 | Cc1ccc(NC(=S)c2nc3ccccc3[nH]2)c(C)c1 | 6.64 (active)
25 | Cc1cc(=O)n2[nH]c(C)c(-c3ccccc3)c2n1 | -0.675
26 | CCCc1[nH]nc2c1C(c1ccc(OCCN3CCOCC3)c(OCC)c1)C(C#N)=C(N)O2 (stereo not drawn) | -0.892
27 | COc1ccc(-c2nc(N)n[nH]2)cc1 | -0.101
28 | CCOC(=O)c1cc(-c2ccccc2)sc1NC(=O)C(C)OC(=O)c1cccnc1OCC (stereo not drawn) | 0.0703
29 | CCOc1ccc(C2/C(=C(/O)c3ccccc3)C(=O)C(=O)N2CCCN(C)C)cc1OC (stereo not drawn) | 0.188
30 | C=C(C)C1CC=C(C)/C(=N/NC(=O)CNc2ccc(OCC)cc2)C1 (stereo not drawn) | 1.99
31 | Cn1c(C(=O)NCCCN2CCCC2=O)cc2c(=O)n(C)c3ccccc3c21 | -0.963
32 | S=C(Nc1ccc(Cl)cc1)c1nc2ccccc2[nH]1 | 6.95 (active)
33 | CCn1c(SCC(=O)O)nc2sc3c(c2c1=O)CCC3 | -1.62
34 | Cc1csc(SCC(=O)N2CCN(S(=O)(=O)c3ccc(Cl)cc3)CC2)n1 | 0.756
35 | O=C(CSc1ccc(-c2ccc(F)cc2)nn1)NCc1ccco1 | -0.746
36 | S=c1[nH]nc(COc2ccccc2)n1/N=C/c1cccs1 | 0.649
37 | Cc1csc(NC(=O)Cc2c[nH]c3ccccc23)n1 | -0.137
38 | O=C(O)CCC(=O)NC1CCCCC1 | -0.0259
39 | COc1ccc(N(C)S(=O)(=O)c2c(C)[nH]c(=O)[nH]c2=O)cc1 | 0.02
40 | O=C(COc1ccc(Cl)cc1Cl)NC(=O)N1CCCCC1 | 1.09
41 | COc1ccc(C(=O)NCCC2=CCCCC2)cc1OC | -0.214
42 | Cc1c(C(=O)Oc2ccc(F)cc2)sc2ncn(Cc3cccc(F)c3)c(=O)c12 | -0.113
43 | Cc1csc(NC(=O)CSc2ncc(-c3ccccc3)[nH]2)n1 | 0.148
44 | CCCC(=O)NC(c1cccs1)c1cc([N+](=O)[O-])c2cccnc2c1O (stereo not drawn) | 2.37
45 | Cc1[nH]n(-c2ccccc2)c(=O)c1S(=O)(=O)c1ccccc1 | -0.642
46 | COc1ccc(-c2noc(-c3ccccc3C(=O)Nc3cccnc3)n2)cc1OC | 0.205

Row | SMILES | z-score
47 | CCC(COC(=O)Nc1cccc(C)c1C)NC(=O)OCC(C)C (stereo not drawn) | -0.549
48 | C/C(=N\NC(=S)NC(C)C)c1ccc(-n2ccnc2)cc1 | -0.306
49 | Cc1ccc(-c2cc(C(=O)Nc3cnn(C(C)C)c3)no2)cc1 | 0.74
50 | COc1ccccc1S(=O)(=O)Nc1cccc(-c2nnc3n2CCCCC3)c1 | -0.163
51 | N=c1sccn1CC(=O)Nc1ccc(Cl)c(S(=O)(=O)N2CCOCC2)c1 | 0.131
52 | CC1CCCCN1CC(=O)Nc1ccc(Oc2ccccc2)cc1 (stereo not drawn) | 3.58 (active)
53 | Cc1n[nH]c(C)c1S(=O)(=O)N(CC(=O)Nc1ccc2c(c1)OCCO2)c1ccc(C(C)C)cc1 | -0.193
54 | COc1ccc(NC(=O)CSc2nc(N)c3cc4c(nc3n2)CCCC4)cc1 | -0.916
55 | COc1ccc(CCN2C(=O)C(O)=C(C(C)=O)C2c2ccccc2OC)cc1OC (stereo not drawn) | -0.511
56 | CN(C)CCCNS(=O)(=O)c1ccc(N2CCC(c3ccc(Cl)cc3)=N2)cc1 | 2.59
57 | Cc1ccc(S(=O)(=O)Nc2ccccc2-c2ccccc2NS(=O)(=O)c2ccc(C)cc2)cc1 | -0.159
58 | OCCCCNCc1ccc(OCc2ccc(Cl)cc2Cl)cc1 | 1.19
59 | CCN(CC)C(=O)/C(=C\c1cccc([N+](=O)[O-])c1)NC(=O)c1ccco1 | -0.281
60 | COc1ccc(OCC(=O)Nc2ccccc2O)cc1 | -0.431
61 | O=S(=O)(NCc1csc(-c2cccnc2)n1)c1ccc2c(c1)OCCO2 | 2.01
62 | O=C(Nc1nccs1)c1ccc2nccnc2c1 | 0.133
63 | Cc1cc(N2CCOCC2)nc2ccc(NC(=O)CCC(=O)N3CCC(C)CC3)cc12 | 0.27
64 | CCOC(=O)c1cc(NC(=O)COc2ccc([N+](=O)[O-])cc2)cc(C(=O)OCC)c1 | -0.0752
65 | Fc1ccccc1NC(=S)N/N=C/c1ccccc1Br | 13.4 (active)
66 | CC(=O)N1CCCc2cc(S(=O)(=O)N(C)Cc3ccccc3)ccc21 | 0.884
67 | Cc1sc2nc(C3CCCCC3)nc(SCC(=O)N3CC(=O)Nc4ccccc43)c2c1C | -0.0509
68 | Cc1ccc(-n2nnnc2SCC(=O)NCCC2=CCCCC2)c(C)c1 | 0.08
69 | OCCN1CCN(Cc2cc(Cl)c3cccnc3c2O)CC1 | 0.225

Row | SMILES | z-score
70 | CCOc1ccc(NC(=S)N/N=C(\C)Cc2ccc(OC)cc2)cc1 | 1.35
71 | COc1ccc(CNC(=S)Nc2cccc(C)c2C)cc1 | -0.341
72 | CN1CCN(C(=O)c2ccc(CS(=O)(=O)c3c(Cl)cccc3Cl)o2)CC1 | 0.504
73 | CC(C)C(c1nnnn1Cc1ccco1)N1CCN(C2CCCC2)CC1 (stereo not drawn) | -0.255
74 | COCCn1c(C)cc(C(=O)CN2C(=O)NC3(CCCCCCC3)C2=O)c1C | 0.319
75 | C=CCc1ccccc1OCC(O)CN(CC)CC (stereo not drawn) | 0.0462
76 | COc1cc(OC)nc(NC(=O)CSc2nc3ccccc3o2)n1 | -0.294
77 | O=C(NN=C(Cc1ccccc1)Cc1ccccc1)c1ccc(F)cc1 | 4.71 (active)
78 | CCn1c(=S)[nH]c2nc3c(cc2c1=O)CCCC3 | 2.31
79 | CCOc1cc(-c2nc(-c3cc(OC)c(OC)c(OC)c3)no2)cc(OCC)c1OCC | 0.87
80 | O=C1c2ccccc2C(=O)c2c1ccc(C(=O)N1CCCCC1)c2NCCO | 0.68
81 | CCC1CCCCN1C(=O)CSc1nc2c([nH]c3ccccc32)c(=O)n1C (stereo not drawn) | 0.357
82 | CCNc1nc(NCC)n2c(SC(C(=O)Nc3cc(C)ccc3OC)c3ccccc3)nnc2n1 (stereo not drawn) | -0.463
83 | CCCCCCOC(=O)C(C#N)c1nc2ccccc2nc1N1CCN(CC)CC1 (stereo not drawn) | 0.709
84 | CN1CCN(c2ccccc2NC(=O)c2ccc(-c3cccc([N+](=O)[O-])c3)o2)CC1 | -0.00188
85 | CCCCOc1ccc(NC(=O)C2CC=CCC2C(=O)O)cc1 (stereo not drawn) | -0.0643
86 | CCOC(=O)N1CCC(NC(=O)c2ccc(CS(=O)(=O)c3ccc(OC)cc3)o2)CC1 | -0.141
87 | O=C(O)CC(Cc1ccccc1)c1ccc2c(c1)OCO2 (stereo not drawn) | 0.249
88 | O=C(COc1ccccc1)Nc1nccs1 | 1.35
89 | CCC1CCCCN1C(=O)c1cc2cc(Br)ccc2oc1=O (stereo not drawn) | 7.8 (active)
90 | CCCS(=O)(=O)N1CCCC(C(=O)NC2CCCCC2)C1 (stereo not drawn) | 0.0604
91 | Cc1ccc(OC(=S)Nc2ccc(F)cc2)cc1 | 0.0616
92 | CC(C)OC(=O)CSc1nnc(Cc2ccccc2)n1Cc1ccco1 | -0.4

Row | SMILES | z-score
93 | Cc1c2ccccc2nc2c(F)c(NCCO)c(F)c(F)c12 | -0.746
94 | COc1ccccc1NCC(=O)N/N=C(\C)c1ccc(Br)s1 | -0.279
95 | COc1ccc(OCC(=O)N/N=C/c2ccsc2)cc1 | 0.604
96 | CCn1c(=NC(=O)CSC(C)=O)sc2cc(F)ccc21 | 0.658
97 | O=C(NC1CC1)C1CCCN1S(=O)(=O)c1ccc2ccccc2c1 (stereo not drawn) | -0.112
98 | C#CCn1c(=NC(=O)c2ccccc2[N+](=O)[O-])sc2cc(S(C)(=O)=O)ccc21 | -0.119
99 | CCc1nc(SCC(=O)Nc2cc(C)on2)c2c(C)c(C)sc2n1 | -0.346
100 | Cc1[nH]n(-c2ccccc2)c(=O)c1C=Nc1cccc2cccnc12 | 0.652
101 | OCCN(CCO)CC(O)COCCC12CC3CC(CC(C3)C1)C2 (stereo not drawn) | 0.239
102 | CCOc1cc(CNCc2ccccn2)ccc1OCC(=O)NC1CCCCC1 | -0.535
103 | COc1cc(CNCCc2c[nH]c3ccccc23)ccc1OCc1ccc(F)cc1 | 3.41 (active)
104 | Cc1ccc(/C=C/C(=O)c2ccccc(=O)c2O)cc1C | 5.65 (active)
105 | CCN1C2=NCCCN2c2ccccc21 | 0.0152
106 | CCc1nnc(NC(=O)CSc2nnc(-c3c[nH]c4ccccc34)n2CC)s1 | 5.79 (active)
107 | CCOC(=O)CSc1ncc(-c2ccccc2)cn1 | -0.0802
108 | O=c1c2cc(Cl)ccc2[nH]c(=S)n1Cc1ccccn1 | 1.21
109 | CCOC(=O)c1nc2cc3n(c(C)c-2c1C)C(C)C(C)=C3C (stereo not drawn) | -0.0669
110 | CC(/C=N/n1c(-c2ccco2)n[nH]c1=S)=C\c1ccccc1 | 5.91 (active)
111 | CCCN(Cc1ccc(N(CC)CC)cc1)CC1CC1 | 2.1
112 | Cc1ccc(NC(=O)CSc2nccn2Cc2ccccc2)cc1C | -0.465
113 | COc1ccc(OC)c(NC(=O)CSc2nnc(CNC(=O)c3ccco3)o2)c1 | -0.27
